Holding throughout (details): mRNA level, 48 h; actives raise or lower the signal
Read-out in assay [1]: Cyclin D1 (CCND1), CCND1 (gene 595)
The assay can be described thus: LTEA_HepaRG_CCND1: Life Technologies and Expression Analysis (LTEA) Assay for Cyclin D1 (CCND1) using HepaRG (AID 2283451).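 On AC50: TaqMan qRT-PCR transcript level normalised to ACTB GAPDH and POLR2A housekeeping genes.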 A digest of the protocol: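 Differentiated human HepaRG cells in serum-free induction medium were exposed 48 h to eight half-log concentrations up to 100 uM in 0.5% DMSO; mRNA quantified by TaqMan qRT-PCR, normalized to ACTB, GAPDH, POLR2A, fitted bidirectionally versus DMSO.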

Read-out in assay [2]: catalase (CAT), CAT (gene 847)
The assay can be described thus: LTEA_HepaRG_CAT: Life Technologies and Expression Analysis (LTEA) Assay for catalase (CAT) using HepaRG (AID 2283452). The essentials:
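HepaRG cells in serum-free induction medium, 0.5% DMSO vehicle, exposed 48 h in duplicate over 8 half-log concentrations from 100 uM. CAT mRNA measured by qRT-PCR, normalized to ACTB, GAPDH, POLR2A; bidirectional fit versus DMSO.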

Read-out in assay [3]: flavin-containing dimethylaniline monooxygenases 3 (FMO3), FMO3 (gene 2328)
Description: LTEA_HepaRG_FMO3: Life Technologies and Expression Analysis (LTEA) Assay for flavin-containing dimethylaniline monooxygenases 3 (FMO3) using HepaRG (AID 2283453). A digest of the protocol: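 Differentiated HepaRG cells in serum-free induction medium, exposed 48 h in duplicate to 8 half-log concentrations up to 100 uM in 0.5% DMSO. FMO3 mRNA by qRT-PCR, normalized to ACTB, GAPDH, POLR2A; bidirectional fit vs DMSO.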

Read-out in assay [4]: Cytochrome P450 (CYP1A1), CYP1A1 (gene 1543)
The assay can be described thus: LTEA_HepaRG_CYP1A1: Life Technologies and Expression Analysis (LTEA) Assay for Cytochrome P450 (CYP1A1) using HepaRG (AID 2283454). The essentials:
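Differentiated HepaRG cells in serum-free induction medium were exposed in duplicate for 48 h to eight half-log concentrations up to 100 uM in 0.5% DMSO. CYP1A1 mRNA was quantified by TaqMan qRT-PCR, normalized to ACTB, GAPDH and POLR2A.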

Read-out in assay [5]: CFLAR gene, CFLAR (gene 8837)
Description: LTEA_HepaRG_CFLAR: Life Technologies and Expression Analysis (LTEA) Assay for CFLAR gene using HepaRG (AID 2283455). The essentials: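 Differentiated HepaRG cells in serum-free induction medium were exposed 48 h in duplicate to eight half-log concentrations up to 100 uM in 0.5% DMSO; mRNA measured by TaqMan qRT-PCR, normalized to ACTB, GAPDH, POLR2A; bidirectional fitting versus DMSO.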

Read-out in assay [6]: Forkhead box O1 (FOXO1), FOXO1 (gene 2308)
Description: LTEA_HepaRG_FOXO1: Life Technologies and Expression Analysis (LTEA) Assay for Forkhead box O1 (FOXO1) using HepaRG (AID 2283456). The essentials: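 Differentiated HepaRG cells, in serum-free induction medium with 0.5% DMSO, exposed 48 h in duplicate to 8-point half-log series from 100 uM. FOXO1 mRNA measured by TaqMan qRT-PCR, normalized to ACTB, GAPDH, POLR2A; bidirectional fit versus DMSO.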

Read-out in assay [7]: Forkhead box O3 (FOXO3), FOXO3 (gene 2309)
The assay can be described thus: LTEA_HepaRG_FOXO3: Life Technologies and Expression Analysis (LTEA) Assay for Forkhead box O3 (FOXO3) using HepaRG (AID 2283459). A digest of the protocol:
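Differentiated human HepaRG cells, 48 h post-plating, exposed in duplicate for 48 h in serum-free induction medium; 8-point half-log series from 100 uM in 0.5% DMSO. FOXO3 mRNA by TaqMan qRT-PCR, normalized to ACTB/GAPDH/POLR2A; bidirectional fit versus DMSO.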

Read-out in assay [8]: ABC Transporter (ABCB1), ABCB1 (gene 5243)
The assay can be described thus: LTEA_HepaRG_ABCB1: Life Technologies and Expression Analysis (LTEA) Assay for ABC Transporter (ABCB1) using HepaRG (AID 2283460). The essentials: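 HepaRG cells exposed in duplicate for 48 h in serum-free induction medium to eight half-log concentrations up to 100 uM in 0.5% DMSO. ABCB1 mRNA quantified by qRT-PCR, normalised to ACTB, GAPDH and POLR2A; fitted bidirectionally versus DMSO.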

Read-out in assay [9]: ABC Transporter (ABCC3), ABCC3 (gene 8714)
Description: LTEA_HepaRG_ABCC3: Life Technologies and Expression Analysis (LTEA) Assay for ABC Transporter (ABCC3) using HepaRG (AID 2283462). A digest of the protocol: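 HepaRG cells in serum-free induction medium were exposed for 48 h in duplicate to 8-point half-log concentrations topping at 100 uM in 0.5% DMSO. ABCC3 mRNA was measured by qRT-PCR normalized to ACTB, GAPDH and POLR2A, with bidirectional fitting versus DMSO.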

Read-out in assay [10]: ABC Transporter (ABCB11), ABCB11 (gene 8647)
The assay can be described thus: LTEA_HepaRG_ABCB11: Life Technologies and Expression Analysis (LTEA) Assay for ABC Transporter (ABCB11) using HepaRG (AID 2283463). A digest of the protocol:
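Differentiated human HepaRG cells in serum-free induction medium, dosed in duplicate for 48 h. Eight-point half-log series from 100 uM in 0.5% DMSO; ABCB11 mRNA by qRT-PCR, normalized to ACTB, GAPDH, POLR2A, fitted bidirectionally versus DMSO.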

Read-out in assay [11]: ABC Transporter (ABCC2), ABCC2 (gene 1244)
Description: LTEA_HepaRG_ABCC2: Life Technologies and Expression Analysis (LTEA) Assay for ABC Transporter (ABCC2) using HepaRG (AID 2283464). A digest of the protocol: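 HepaRG cells were plated 48 h, switched to serum-free induction medium, then exposed in duplicate for 48 h to 8 concentrations (top 100 uM, half-log steps, 0.5% DMSO). ABCC2 mRNA was measured by qRT-PCR normalized to ACTB/GAPDH/POLR2A; bidirectional fitting versus DMSO.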

Read-out in assay [12]: Broad substrate specificity ATP-binding cassette transporter ABCG2 (Homo sapiens) (UniProt Q9UNQ0)
The assay can be described thus: LTEA_HepaRG_ABCG2: Life Technologies and Expression Analysis (LTEA) Assay for ABC Transporter (ABCG2) using HepaRG (AID 2283465). A digest of the protocol:
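Differentiated HepaRG cells were exposed for 48 h in serum-free induction medium to 8 half-log concentrations, top 100 uM, in 0.5% DMSO. ABCG2 mRNA was measured by qRT-PCR, normalized to ACTB, GAPDH and POLR2A, with bidirectional fitting versus DMSO.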

Read-out in assay [13]: ATP-citrate lyase (ACLY), ACLY (gene 47)
Description: LTEA_HepaRG_ACLY: Life Technologies and Expression Analysis (LTEA) Assay for ATP-citrate lyase (ACLY) using HepaRG (AID 2283466). The essentials:
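Differentiated HepaRG cells exposed 48 h in serum-free induction medium to eight half-log concentrations up to 100 uM in 0.5% DMSO, duplicates. Transcript measured by Fluidigm TaqMan qRT-PCR, normalized to ACTB, GAPDH, POLR2A; bidirectional fit versus DMSO.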

Read-out in assay [14]: Peroxisomal acyl-coenzyme A oxidase 1 (ACOX1) gene, ACOX1 (gene 51)
Description: LTEA_HepaRG_ACOX1: Life Technologies and Expression Analysis (LTEA) Assay for Peroxisomal acyl-coenzyme A oxidase 1 (ACOX1) gene using HepaRG (AID 2283467). The essentials:
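HepaRG cells, plated 48 h then switched to serum-free induction medium, were exposed in duplicate for 48 h to 8-point half-log concentrations up to 100 uM in 0.5% DMSO. ACOX1 mRNA was measured by qRT-PCR, normalized to ACTB/GAPDH/POLR2A, and fitted bidirectionally versus DMSO.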

Read-out in assay [15]: Alkaline Phosphatase, Placental (ALPP) gene, ALPP (gene 250)
The assay can be described thus: LTEA_HepaRG_ALPP: Life Technologies and Expression Analysis (LTEA) Assay for Alkaline Phosphatase, Placental (ALPP) gene using HepaRG (AID 2283468). The essentials: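 Differentiated human HepaRG cells were plated and cultured 48 h, then exposed in duplicate for 48 h in serum-free induction medium to eight half-log concentrations from 100 uM in 0.5% DMSO. ALPP mRNA was measured by TaqMan qRT-PCR, normalized to ACTB, GAPDH, POLR2A.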

Read-out in assay [16]: Bcl-2 (BAD) gene, BAD (gene 572)
Description: LTEA_HepaRG_BAD: Life Technologies and Expression Analysis (LTEA) Assay for Bcl-2 (BAD) gene using HepaRG (AID 2283469). A digest of the protocol: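 Differentiated HepaRG cells were exposed in duplicate in 0.5% DMSO for 48 h to eight-point half-log concentrations up to 100 uM. BAD mRNA was measured by Fluidigm TaqMan qRT-PCR, normalized to ACTB, GAPDH and POLR2A, and fitted bidirectionally against DMSO.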

Read-out in assay [17]: Bcl-2 (BAX) gene, BAX (gene 581)
The assay can be described thus: LTEA_HepaRG_BAX: Life Technologies and Expression Analysis (LTEA) Assay for Bcl-2 (BAX) gene using HepaRG (AID 2283470). The essentials:
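HepaRG (human liver), 48 h exposure, duplicate wells. 8-pt curve, half-log from 100 uM, 0.5% DMSO. BAX transcript by TaqMan qRT-PCR; ACTB/GAPDH/POLR2A normalization; gain or loss vs DMSO baseline.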

Read-out in assay [18]: growth arrest and DNA damage 45 (GADD45B), GADD45B (gene 4616)
The assay can be described thus: LTEA_HepaRG_GADD45B: Life Technologies and Expression Analysis (LTEA) Assay for growth arrest and DNA damage 45 (GADD45B) using HepaRG (AID 2283461). The essentials:
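Differentiated HepaRG cells, plated 48 h then switched to serum-free induction medium, were exposed 48 h in duplicate to eight half-log concentrations from 100 uM in 0.5% DMSO; mRNA quantified by qRT-PCR, normalized to ACTB/GAPDH/POLR2A, bidirectional fit versus DMSO.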

Read-out in assay [19]: growth arrest and DNA damage 45 (GADD45A), GADD45A (gene 1647)
Description: LTEA_HepaRG_GADD45A: Life Technologies and Expression Analysis (LTEA) Assay for growth arrest and DNA damage 45 (GADD45A) using HepaRG (AID 2283458). The essentials:
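Cells plated and cultured 48 h, switched to serum-free induction medium, then dosed for 48 h (100 uM top, half-log dilutions, 0.5% DMSO). RNA was isolated and transcript measured by Fluidigm qRT-PCR.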

Calls of active or inactive are those of the source. How the source made its calls: active means hit-call score of the fitted dose curve at least 0.9, where 1 is the maximum; inactive means score below 0.9.

Broad substrate specificity ATP-binding cassette transporter ABCG2 (Homo sapiens), sequence (Q9UNQ0 whole entry, looked up): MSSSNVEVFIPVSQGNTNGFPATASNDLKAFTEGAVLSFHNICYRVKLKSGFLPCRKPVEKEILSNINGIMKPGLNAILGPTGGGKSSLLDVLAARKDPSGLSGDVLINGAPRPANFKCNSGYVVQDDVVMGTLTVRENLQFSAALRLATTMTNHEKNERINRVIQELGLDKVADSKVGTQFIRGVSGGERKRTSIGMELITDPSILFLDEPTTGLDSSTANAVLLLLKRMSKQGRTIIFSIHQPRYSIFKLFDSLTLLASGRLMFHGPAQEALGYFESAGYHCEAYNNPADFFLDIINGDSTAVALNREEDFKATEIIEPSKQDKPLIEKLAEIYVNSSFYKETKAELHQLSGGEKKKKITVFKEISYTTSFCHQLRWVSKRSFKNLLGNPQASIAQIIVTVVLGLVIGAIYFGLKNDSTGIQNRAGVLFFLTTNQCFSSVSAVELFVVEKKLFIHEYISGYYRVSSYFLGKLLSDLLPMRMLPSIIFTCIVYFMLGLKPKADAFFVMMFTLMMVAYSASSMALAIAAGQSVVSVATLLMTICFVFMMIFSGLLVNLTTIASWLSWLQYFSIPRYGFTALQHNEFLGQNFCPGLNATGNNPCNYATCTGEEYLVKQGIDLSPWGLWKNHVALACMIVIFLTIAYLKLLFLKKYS

`CC(O)CCO` (stereo not given): the outcome in assay [1], in assay [2], in assay [3], in assay [4], in assay [5] and in [6] was inactive. For the same compound, the compound was called inactive in assay [7], in [8], in assay [9], in assay [10], in assay [11] and in [12]. The call in assay [13], in assay [14], in assay [15], in assay [16] and in assay [17] was inactive.
A word on the AC50: it is the concentration at which the activity in the assay is half-maximal. Turning to `O=C(N[C@H](c1ccccc1)[C@@H]1CN2CCC1CC2)c1c(Cl)ccc(C(F)(F)F)c1Cl`, the concentration at half-maximal activity (AC50) in assay [1] was 74.2 µM (active); in assay [2], 68.5 µM (active); in assay [3], 65.9 µM (active); in assay [4], 11 µM (active); in [5] it was 82.4 µM (active); in [6] it was 74.5 µM (active). For the same compound, the AC50 is 13.5 µM (active) in assay [8]; 46.2 µM (active) in [18]; 36.3 µM (active) in [9]; 71.8 µM (active) in [11]; 78.7 µM (active) in assay [13]; 70.3 µM (active) in [14]. Besides, the AC50 in [15] is 11.8 µM (active); in assay [17] it was 75.3 µM (active). Besides, the compound was called inactive in [7], in assay [10], in assay [12] and in assay [16].
As to `[As]#[In]`, the result in assay [1], in assay [2], in assay [3], in assay [4], in [5] and in assay [6] was inactive. For the same compound, the result in assay [19], in assay [7], in assay [18], in assay [9], in assay [10] and in assay [11] was inactive. For the same compound, the compound was called inactive in assay [12], in assay [13], in [14], in [15], in [16] and in [17].
On to `CCN(CC)N=O`, for which the compound was classed as inactive in assay [1], in [2], in assay [3], in assay [5], in assay [6] and in assay [19]. For the same compound, the result in assay [7], in [18], in assay [10], in [11], in assay [12] and in assay [13] was inactive. The outcome in [14], in [15], in assay [16] and in assay [17] was inactive. In addition, the AC50 in [4] is 76.5 µM (active).

(Values after PubChem BioAssay (EPA / NIEHS).)
